Compounds without any hit were thinned out: in the full panel of roughly 83,000, 20% have a hit.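 Assay: single dose, 48 h. Readout: percent growth (0 = no net growth; negative = cell death). Active: <10.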 Values without a mark were called inactive. Activity calls are given as the source filed them.

What all share (assay): NCI-60 one-dose screen, 48 h (100 = growth as untreated, 0 = no growth, -100 = all killed)
Conditions in all cases: 10 µM unless noted

Test [1] deals with MOLT-4 leukemia.
The subject of test [2] is SR leukemia.
In test [3] the test system is RPMI-8226 leukemia.
The subject of test [4] is OVCAR-8 ovarian.
In test [5] the test system is OVCAR-5 ovarian.
The test system of test [6] is OVCAR-4 ovarian.
In test [7] the test system is SK-OV-3 ovarian.
In test [8] the test system is IGROV1 ovarian.
Test [9] has as its system OVCAR-3 ovarian.
For test [10], the system named is HS 578T breast.
Test [11] relates to NCI/ADR-RES ovarian.
Test [12] concerns T-47D breast.
The subject of test [13] is BT-549 breast.
Test [14] has as its system MDA-MB-435 melanoma.
The test system of test [15] is SW-620 colon.
In test [16] the test system is MCF7 breast.
For test [17], the system named is HCT-116 colon.
Test [18] concerns HCC-2998 colon.
Test [19] concerns KM12 colon.

For the compound `ClCCN(CCCl)c1ccc(OCc2ccccc2)cc1`, the growth in test [1] is 11.7%; in [2], -8.12% (active); in test [3], 64.8%; in test [4], 55.8%; in test [5], 89%; in [6] it was 78.7%. Also, the growth in test [7] was 65.2%; in test [8], 76.7%; in test [9], 78%; in [10] it was 96.6%; in test [11] it was 56.7%; in [12] it was 68.4%. Further, the growth in test [13] was 42.7%; in test [14], 75%; in [15] it was 60.9%; in test [16], 31.7%; in test [17] it was 55.9%; in [18], 89.1%. Also, the growth in [19] is 90.5%.
Take `O=C(CCCCCCC(=O)Nc1ccc(N(CCCl)CCCl)cc1)NO`: the growth in test [1] was 19.5%; in test [2], 12.2%; in test [3] it was 49.1%; in [4], 19.3%; in [5] it was 53.7%; in test [6] it was 44.9%. Moreover, the growth in test [7] was 26.3%; in test [8], 59.2%; in [9], 41.7%; in [10], 71.7%; in [11] it was 64.6%; in test [12] it was -8.98% (active). The growth in [13] was 58.9%; in test [14], 45.1%; in test [15], 33.2%; in test [16], 9.37% (active); in test [17] it was 36.1%; in [18] it was 52.1%. Besides, the growth in test [19] is 63%.
On to `COC(=O)[C@@]1(C)CC[C@]2(C)CC[C@]3(C)C4=CC=C5C(=CC(=O)C(O)=C5C)[C@]4(C)CC[C@@]3(C)[C@@H]2C1`, for which the growth in [1] is -43.3% (active); in test [2], -46.7% (active); in test [3], -26.7% (active); in [4], -72.9% (active); in test [5], -93.1% (active); in test [6] it was -95% (active). Further, the growth in test [7] is -97.6% (active); in test [8], -77.4% (active); in [9], -92.1% (active); in [10] it was -41.6% (active); in test [11] it was -59.8% (active); in test [12] it was -57.1% (active). Moreover, the growth in [13] was -95.2% (active); in test [14] it was -90.8% (active); in [15] it was -83% (active); in test [16] it was -69.1% (active); in test [17], -96.4% (active); in test [18], -69.5% (active). The growth in test [19] is -63.1% (active).
Take `COC(=O)[C@@H](C)C[C@H](Cc1ccccc1)NC(=O)c1csc(CC[C@H](C(C)C)N(C)C(=O)[C@@H](NC(=O)[C@H]2CCCCN2C)C(C)C)n1`: the growth in test [1] is 14.4%; in test [2], 15.9%; in test [3], 19.8%; in [4], 20.6%; in test [5], 54%; in [6], 53.2%. The growth is 37.7% in [7]; 32.4% in test [8]; -5.55% (active) in test [9]; 33.2% in [10]; 53.1% in [11]; 56.8% in test [12]. Further, the growth in [13] is 7.17% (active); in test [14] it was -48.6% (active); in [15], 30.6%; in test [16] it was 20.3%; in test [17] it was 3.72% (active); in [18] it was 24.5%. The growth in test [19] was 16.2%.
As for `CC(C)COC(C[N+](=O)[O-])C(Cl)(Cl)Cl` (configuration not stated), the growth in test [1] is 103%; in test [2], 94.7%; in test [3], 116%; in [4], 101%; in [5] it was 109%; in [6], 101%. For the same compound, the growth in test [7] is 106%; in test [8], 103%; in [9] it was 115%; in test [10] it was 119%; in test [11], 94.2%; in [12], 111%. The growth in test [13] is 106%; in test [14] it was 111%; in [15], 107%; in test [16], 98.8%; in test [17] it was 111%; in [18], 102%. Besides, the growth in [19] was 104%.
For `Cc1ccc(N2COOC3(OOC2)C2CC4CC(C2)CC3C4)cc1`, the growth is 79.3% in test [1]; 46.4% in test [2]; 102% in test [3]; 99% in [4]; 101% in test [5]; 101% in [6]. Moreover, the growth in test [7] is 101%; in test [8], 45.2%; in [9], 102%; in test [10], 109%; in test [11], 95.6%; in test [12], 82.7%. In addition, the growth is 95.7% in test [13]; 93.2% in [14]; 108% in test [15]; 77.6% in test [16]; 89% in test [17]; 107% in [18]. Further, the growth in test [19] was 90.6%.
Turning to `C=C(C)[C@@]12OC3(/C=C/C=C/CCCCC)O[C@@H]1[C@@H]1[C@@H]4O[C@]4(CO)[C@@H](O)[C@]4(O)C(=O)C(C)=C[C@H]4[C@@]1(O3)[C@H](C)[C@H]2OC(=O)c1ccccc1`, the growth in [1] was 31.2%; in test [2], 67.2%; in [3] it was 66.4%; in test [4] it was 82.6%; in test [5], 107%; in [6], 72.2%. Also, the growth in [7] was 102%; in test [8], 52.3%; in test [9], 61.6%; in test [10], 4% (active); in test [11], 69.4%; in test [12], 81.7%. Moreover, the growth in [13] was 83%; in test [14], 40.5%; in [15] it was 58.9%; in test [17], 49.7%; in test [18], -3.12% (active); in [19] it was 9.5% (active).
